Experimental data reported in PubChem BioAssay (EPA / NIEHS).
Values joined by “and” are separate entries in the source; they are usually repeats but may differ in a detail not shown here. Identical values can stand only once. More than one record can exist for a structure, and the calls need not agree. Active and inactive are the calls of the source. How the source made its calls: active means hit-call score of the fitted dose curve at least 0.9, where 1 is the maximum; inactive means score below 0.9.

Legend:
Details in all cases: mRNA level, 48 h; actives raise or lower the signal
[1] = read-out: Intercellular Adhesion Molecule 1 (ICAM1), ICAM1 (gene 3383); assay: LTEA_HepaRG_ICAM1: Life Technologies and Expression Analysis (LTEA) Assay for Intercellular Adhesion Molecule 1 (ICAM1) using HepaRG (AID 2283507)
In short: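 ICAM1 transcript levels measured by qRT-PCR, normalized to three housekeeping genes (ACTB, GAPDH, POLR2A), after 48 h chemical exposure of HepaRG cells. Duplicate eight-point half-log series from 100 uM in 0.5% DMSO; gain or loss fitted against vehicle.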

[2] = read-out: Insulin-like growth factor-binding protein 1 (IGFBP1), IGFBP1 (gene 3484); assay: LTEA_HepaRG_IGFBP1: Life Technologies and Expression Analysis (LTEA) Assay for Insulin-like growth factor-binding protein 1 (IGFBP1) using HepaRG (AID 2283508)
In short: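 Read-out is qRT-PCR transcript level normalized to three housekeeping genes, fitted in both directions against 0.5% DMSO. Differentiated HepaRG cells received eight half-log concentrations (top 100 uM) in duplicate for 48 h in serum-free induction medium.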

[3] = read-out: Interleukin 6 (IL6), IL6 (gene 3569); assay: LTEA_HepaRG_IL6: Life Technologies and Expression Analysis (LTEA) Assay for Interleukin 6 (IL6) using HepaRG (AID 2283509)
In short: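 HepaRG, ~100,000 cells/well, 48 h pre-culture; serum-free induction medium; cmpd 8-pt half-log from 100 uM, 0.5% DMSO, duplicate, 48 h. Lysis in RLT, TaqMan qRT-PCR; gain or loss vs DMSO.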

[4] = read-out: Interleukin 6 Receptor (IL6R), IL6R (gene 3570); assay: LTEA_HepaRG_IL6R: Life Technologies and Expression Analysis (LTEA) Assay for Interleukin 6 Receptor (IL6R) using HepaRG (AID 2283510)
In short: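 Differentiated HepaRG cells, plated 48 h, then exposed in duplicate for 48 h in serum-free induction medium to 8 half-log concentrations (top 100 uM, 0.5% DMSO). IL6R mRNA measured by TaqMan qRT-PCR, normalized to ACTB/GAPDH/POLR2A; bidirectional fit vs DMSO.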

[5] = read-out: Potassium channel subfamily K member 1 (KCNK1), KCNK1 (gene 3775); assay: LTEA_HepaRG_KCNK1: Life Technologies and Expression Analysis (LTEA) Assay for Potassium channel subfamily K member 1 (KCNK1) using HepaRG (AID 2283511)
In short: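 Gain or loss of KCNK1 mRNA is the read-out, quantified by qRT-PCR against three housekeeping genes after 48 h chemical treatment of human HepaRG liver cells. Concentrations ran from 100 uM downward in half-log steps, vehicle 0.5% DMSO.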

[6] = read-out: Keratin 19 (KRT19), KRT19 (gene 3880); assay: LTEA_HepaRG_KRT19: Life Technologies and Expression Analysis (LTEA) Assay for Keratin 19 (KRT19) using HepaRG (AID 2283512)
In short: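 KRT19 transcript measured by TaqMan qRT-PCR, referenced to three housekeeping genes, after HepaRG cells received test chemicals for 48 h. Eight half-log concentrations, top 100 uM, 0.5% DMSO vehicle; increases and decreases both fitted.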

[7] = read-out: JUN Transcription Factor, JUN (gene 3725); assay: LTEA_HepaRG_JUN: Life Technologies and Expression Analysis (LTEA) Assay for JUN Transcription Factor using HepaRG (AID 2283513)
In short: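 HepaRG cells, 48 h post-plating, exposed 48 h in serum-free induction medium to 8-point half-log series (top 100 uM, 0.5% DMSO), duplicate; mRNA by qRT-PCR (TaqMan, Fluidigm), normalized to ACTB/GAPDH/POLR2A; bidirectional fit vs DMSO.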

[8] = read-out: Lipase C (LIPC), LIPC (gene 3990); assay: LTEA_HepaRG_LIPC: Life Technologies and Expression Analysis (LTEA) Assay for Lipase C (LIPC) using HepaRG (AID 2283514)
In short: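 Read-out is LIPC transcript level by TaqMan qRT-PCR, normalized to three housekeeping genes, after 48 h chemical treatment of human HepaRG liver cells. Curves span eight concentrations topping at 100 uM; activity in either direction scored relative to 0.5% DMSO.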

[9] = read-out: Lipoprotein lipase (LPL), LPL (gene 4023); assay: LTEA_HepaRG_LPL: Life Technologies and Expression Analysis (LTEA) Assay for Lipoprotein lipase (LPL) using HepaRG (AID 2283515)
In short: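 Read-out is LPL transcript level by qRT-PCR, normalized to three housekeeping genes and fitted bidirectionally against the DMSO control. Human HepaRG cells received chemicals for 48 h at up to 100 uM.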

[10] = read-out: MicroRNA 122 (MIR122), gene 406906; assay: LTEA_HepaRG_MIR122: Life Technologies and Expression Analysis (LTEA) Assay for MicroRNA 122 (MIR122) using HepaRG (AID 2283516); further: the transcript read is the microRNA miR-122
In short: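 Differentiated human HepaRG cells in serum-free induction medium exposed 48 h to 8 half-log concentrations from 100 uM in 0.5% DMSO, duplicate. MIR122 quantified by Fluidigm TaqMan qRT-PCR, normalised to ACTB, GAPDH, POLR2A; fold change fitted bidirectionally versus DMSO.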

[11] = read-out: matrix metalloproteinase-10 (MMP10), MMP10 (gene 4319); assay: LTEA_HepaRG_MMP10: Life Technologies and Expression Analysis (LTEA) Assay for matrix metalloproteinase-10 (MMP10) using HepaRG (AID 2283517)
In short: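 Gain or loss of MMP10 mRNA is fitted relative to the 0.5% DMSO vehicle. The human hepatic line HepaRG receives a 48-hour serum-free exposure, in duplicate, with a maximum concentration of 100 uM.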

MYC, MYC (gene 4609) = assay: LTEA_HepaRG_MYC: Life Technologies and Expression Analysis (LTEA) Assay for MYC using HepaRG (AID 2283518)
In short: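 MYC transcript changes, up or down relative to 0.5% DMSO, from TaqMan qRT-PCR normalized to three housekeeping genes. Human HepaRG cultures received chemicals for 48 h at eight half-log concentrations up to 100 uM, in duplicate.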

[12] = read-out: matrix metalloproteinase-3 (MMP3), MMP3 (gene 4314); assay: LTEA_HepaRG_MMP3: Life Technologies and Expression Analysis (LTEA) Assay for matrix metalloproteinase-3 (MMP3) using HepaRG (AID 2283519)
In short: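 HepaRG, human; 48 h dosing, 8 conc. (max 100 uM, half-log), duplicate, 0.5% DMSO. Readout: MMP3 transcript by Fluidigm TaqMan qRT-PCR, ACTB/GAPDH/POLR2A-normalised. Gain or loss fitted vs DMSO.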

[13] = read-out: Paternally Expressed 10 (PEG10), PEG10 (gene 23089); assay: LTEA_HepaRG_PEG10: Life Technologies and Expression Analysis (LTEA) Assay for Paternally Expressed 10 (PEG10) using HepaRG (AID 2283520)
In short: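 Differentiated HepaRG cells exposed 48 h in serum-free induction medium to eight half-log concentrations topping at 100 uM, 0.5% DMSO, in duplicate. PEG10 mRNA quantified by TaqMan qRT-PCR, normalized to ACTB, GAPDH and POLR2A; bidirectional fit versus DMSO.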

[14] = read-out: Nuclear factor NF-kappa-B p105 subunit (Homo sapiens) (UniProt P19838); assay: LTEA_HepaRG_NFKB1: Life Technologies and Expression Analysis (LTEA) Assay for Nuclear Factor Kappa B Subunit 1 (NFKB1) using HepaRG (AID 2283521)
In short: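 HepaRG, 48 h exposure; 8-pt half-log series from 100 uM in 0.5% DMSO; duplicates. Readout: NFKB1 mRNA by qRT-PCR (Fluidigm arrays), housekeeping-normalized. Gain/loss fit vs DMSO baseline.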

[15] = read-out: Protein phosphatase 2A (PPP2R4), PTPA (gene 5524); assay: LTEA_HepaRG_PPP2R4: Life Technologies and Expression Analysis (LTEA) Assay for Protein phosphatase 2A (PPP2R4) using HepaRG (AID 2283522)
In short: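 Differentiated human HepaRG cells in serum-free induction medium were exposed 48 h to 8 concentrations (top 100 µM, half-log steps, duplicate) in 0.5% DMSO. PPP2R4 mRNA was measured by TaqMan qRT-PCR, normalised to ACTB, GAPDH and POLR2A, and fitted bidirectionally versus DMSO.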

[16] = read-out: Phosphatase and tensin (PTEN), PTEN (gene 5728); assay: LTEA_HepaRG_PTEN: Life Technologies and Expression Analysis (LTEA) Assay for Phosphatase and tensin (PTEN) using HepaRG (AID 2283523)
In short: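 Read-out is PTEN transcript level by multiplexed TaqMan qRT-PCR after 48 h chemical treatment of human HepaRG cultures in serum-free induction medium. Concentrations spanned 100 uM downward in half-log steps, 0.5% DMSO throughout; activity fitted in both directions against vehicle.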

[17] = read-out: solute carrier (SLC22A1), SLC22A1 (gene 6580); assay: LTEA_HepaRG_SLC22A1: Life Technologies and Expression Analysis (LTEA) Assay for solute carrier (SLC22A1) using HepaRG (AID 2283524)
In short: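 HepaRG (human liver line), 48 h dosing in serum-free induction medium; 8 conc., half-log down from 100 uM, 0.5% DMSO vehicle, duplicates. Endpoint: SLC22A1 mRNA, qRT-PCR, housekeeping-normalized; gain/loss fit vs DMSO.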

[18] = read-out: NAD(P)H dehydrogenase [quinone] 1 (NQO1), NQO1 (gene 1728); assay: LTEA_HepaRG_NQO1: Life Technologies and Expression Analysis (LTEA) Assay for NAD(P)H dehydrogenase [quinone] 1 (NQO1) using HepaRG (AID 2283526)
In short: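 Differentiated human HepaRG cells in serum-free induction medium, dosed in duplicate for 48 h at 8 half-log concentrations up to 100 uM in 0.5% DMSO. NQO1 mRNA by qRT-PCR normalized to ACTB, GAPDH, POLR2A; bidirectional fit versus DMSO baseline.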

Measured: AC50

Chain of Nuclear factor NF-kappa-B p105 subunit (Homo sapiens) (P19838 whole entry, looked up): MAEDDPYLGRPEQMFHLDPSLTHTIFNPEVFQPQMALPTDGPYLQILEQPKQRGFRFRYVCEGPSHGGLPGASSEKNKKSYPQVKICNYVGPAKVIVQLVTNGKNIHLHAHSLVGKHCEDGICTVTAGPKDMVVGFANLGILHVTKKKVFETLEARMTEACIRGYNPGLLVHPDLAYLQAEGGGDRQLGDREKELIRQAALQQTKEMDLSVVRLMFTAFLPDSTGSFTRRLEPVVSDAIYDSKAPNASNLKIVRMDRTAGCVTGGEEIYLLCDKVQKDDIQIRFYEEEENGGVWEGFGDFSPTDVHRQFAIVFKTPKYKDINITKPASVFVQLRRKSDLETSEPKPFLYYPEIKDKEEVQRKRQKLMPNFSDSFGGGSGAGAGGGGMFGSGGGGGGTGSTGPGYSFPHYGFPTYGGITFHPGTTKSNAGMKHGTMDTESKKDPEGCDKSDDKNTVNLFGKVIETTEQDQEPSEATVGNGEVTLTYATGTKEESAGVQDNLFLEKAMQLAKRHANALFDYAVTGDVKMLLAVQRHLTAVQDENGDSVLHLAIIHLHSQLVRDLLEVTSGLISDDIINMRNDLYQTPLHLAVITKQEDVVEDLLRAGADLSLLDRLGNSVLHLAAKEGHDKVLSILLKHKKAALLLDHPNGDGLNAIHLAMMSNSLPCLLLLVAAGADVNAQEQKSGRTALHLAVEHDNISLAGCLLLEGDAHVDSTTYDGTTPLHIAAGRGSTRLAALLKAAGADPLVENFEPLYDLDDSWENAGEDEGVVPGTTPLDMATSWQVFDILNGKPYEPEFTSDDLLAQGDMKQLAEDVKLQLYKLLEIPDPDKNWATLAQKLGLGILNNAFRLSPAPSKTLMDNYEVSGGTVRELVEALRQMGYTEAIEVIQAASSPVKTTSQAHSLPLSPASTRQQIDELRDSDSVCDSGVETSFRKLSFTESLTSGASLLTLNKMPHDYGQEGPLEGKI

CCNc1nc(N)nc(Cl)n1
inactive: all assays above

S=C(S)NCCNC(=S)S.[Mn+2].[S-]C([S-])=NCCN=C([S-])[S-].[Zn+2]
active: [1] 1.8 µM and 2.09 µM and 2.17 µM | [2] 56.2 nM and 104 nM and 174 nM | [3] 1.73 µM and 1.92 µM and 2.15 µM | [4] 1.55 µM and 1.5 µM and 1.32 µM | [6] 5.39 µM and 11.4 µM | [7] 1.36 µM and 1.75 µM | [8] 1.21 µM and 1.2 µM and 1.48 µM | [9] 1.11 µM and 1.17 µM and 2.99 µM | [10] 780 nM and 954 nM and 816 nM | [11] 846 nM and 655 nM | MYC, MYC (gene 4609) 4.59 µM and 3.61 µM | [13] 110 nM and 262 nM and 190 nM | [15] 960 nM and 2.26 µM | [16] 1.75 µM and 2.98 µM and 2.22 µM | [17] 985 nM and 1.14 µM and 908 nM | [18] 903 nM
inactive: [5] | [6] | [7] | MYC, MYC (gene 4609) | [12] | [18]
